Experimental data from PubChem BioAssay (NCATS).
Inconclusive results are not listed. Unmarked numbers belong to inactive results. The source made the active and inactive calls. Calls follow the shape of the dose curve; as a rule, active = well fitted cell-killing curve with a large enough effect; inconclusive = small, poorly fitted or top-dose-only effect, or effect the other way; inactive = no such curve, though single readings can be large or run the other way.

assay: qHTS of pediatric cancer cell lines to identify multiple opportunities for drug repurposing: Confirmatory screen for LAN-5 cells (AID 1347113); conditions: LAN-5 neuroblastoma cell viability; series mostly up to 45.9 µM; activity change, negative = cytotoxicity: at the top concentration; also: nearly all actives have a fitted effect of over 65% in size
Excerpt: Drug repurposing or repositioning has been offered as a strategy for drug development in oncology programs. This approach has special potential for childhood cancers and other rare or orphan diseases, where the expected return on new drug development has been a disincentive to pharmaceuticals.
In this project we exploit the poly-pharmacology of drugs to discover new indications via phenotypic screening of a panel of 19 well-characterized cell lines derived from solid tumors seen in children and adolescents. The goal is to identify approved drugs with previously unrecognized anticancer properties that has the potential to reveal new mechanisms and biological processes involved in carcinogenesis or drug resistance. We employed a titration-based paradigm (quantitative high-throughput screening or qHTS), where all compounds were tested at multiple concentrations for their effect on cell viability. Concentration-response curves (CRCs) were derived directly from the primary screen, and both potency and efficacy values were used to identify compounds with robust bioactivity profiles. We screened the NIH Chemical Genomics Center (NCGC) Pharmaceutical Collection (NPC) and Mechanism Interrogation Plate (MIPE) small molecule collections of approved and investigational compounds against these cell lines; and measured metabolically active cells after 48 hours of compound treatment as a proxy for cell viability.
Assay Submitter: Nathalia J. Martinez, National Center for Advancing Translational Sciences, National Institutes of Health, Rockville, MD, USA; email: natalia.martinez@nih.gov
[1] Shen, M et al. Quantitative high-throughput phenotypic screening of pediatric cancer cell lines identifies multiple opportunities for drug repurposing. Oncotarget 2017 Dec 19;9(4):4758-4772. PMID 29435139.
The cells were obtained from University of North Carolina (UNC), Pediatric Preclinical Testing Program (PPT), and Coriell Institute (CI).
qHTS cell viability assay:
Cells were assayed in growth media at a density of 500-1,000 cells/well. Five microliters of cells were dispensed into 1,536-well, white, solid-bottom, TC-treated plates (Greiner Bio One) using a multidrop dispenser and incubated at 37 degrees C, 5% CO2, under a humidified atmosphere for 5 hours. Twenty-three nanoliters of compounds and controls (neutral control DMSO or positive control bortezomib at final concentration of 2.3 µM) were subsequently transferred by Kalypsys pintool. For primary screens, the MIPE collection was tested at 11-point dilutions (final concentrations range from 0.78 nM to 46 µM) and the NPC collection at 8-point dilutions (final concentrations range from 0.59 nM to 46 µM). Compounds tested in follow-up screens were assayed at 11-point dilutions. Cells were incubated for 48 hours, followed by addition of 3 µL of CellTiter-Glo (Promega). After a 15 min incubation at room temperature, samples were analyzed for luminescence intensity using a ViewLux High-throughput CCD imager equipped with clear filters.
% is scaled to controls: 0 for no effect and ±100 for the full control effect; potency is read from the fitted curve at half-maximal effect.

SMILES	Potency	activity change, negative = cytotoxicity	outcome
CC1(C)CCC(CN2CCN(c3ccc(C(=O)NS(=O)(=O)c4ccc(NCC5CCOCC5)c([N+](=O)[O-])c4)c(Oc4cnc5[nH]ccc5c4)c3)CC2)=C(c2ccc(Cl)cc2)C1	5850 nM (active)		
O=C(O)c1ccc(-c2c[nH]c3ncc(-c4ccccc4)cc23)cc1C1CCCC1		14.2%	
NS(=O)(=O)c1cccc2c1C(=O)c1cccc(O)c1C2=O	1850 nM (active)		
O=C1C(Cl)=C(NCCN2CCOCC2)C(=O)c2ncccc21	2930 nM (active)		
COc1ccc(-c2nc(N3CCOCC3)c3sc(CN(C)c4ncc(C(=O)NO)cn4)cc3n2)cn1	465 nM (active)		
CC[C@]1(O)C[C@@H]2CN(CCc3c([nH]c4ccccc34)[C@@](C(=O)OC)(c3cc4c(cc3OC)N(C)[C@H]3[C@@](O)(C(=O)OC)[C@H](OC(C)=O)[C@]5(CC)C=CCN6CC[C@]43[C@@H]65)C2)C1	2330 nM (active)		
Nc1ncnc2c1ncn2[C@@H]1O[C@@H](CO)[C@H](O)[C@H]1O		21.1% [at 29.6 µM]	
CC(=O)O[C@]1(C(C)=O)CC[C@@H]2[C@@H]3C[C@H](C)C4=CC(=O)CC[C@]4(C)[C@H]3CC[C@@]21C		-6.92%	
C=C1C(=O)[C@@]23C(CC[C@@H]1[C@H]2O)[C@@]12CO[C@]3(O)[C@@H](O)[C@@H]1C(C)(C)CC[C@@H]2O (stereo partly specified)	4140 nM (active)		
CO[C@H]1C=CC=C(C)C(=O)NC2=CC(=O)C(NCCN(C)C)=C(C[C@@H](C)C[C@H](OC)[C@@H](O)[C@@H](C)C=C(C)[C@@H]1OC(N)=O)C2=O		16.6%	
CC1(C)O[C@H]2C[C@@H]3[C@H]4CCC5=CC(=O)C=C[C@]5(C)[C@@]4(F)[C@@H](O)C[C@]3(C)[C@]2(C(=O)CO)O1		30.1%	
COc1ncc(-c2ccc3nccc(-c4ccnnc4)c3c2)cc1NS(=O)(=O)c1ccc(F)cc1F	73.7 nM (active)		
CN(C)C1CCN(C(=O)c2ccc(NC(=O)Nc3nc(N4CCOCC4)nc(N4CCOCC4)n3)cc2)CC1	261 nM (active)		
COc1cc(N2CCC(N3CCN(C)CC3)CC2)ccc1Nc1ncc(Cl)c(Nc2ccccc2S(=O)(=O)C(C)C)n1	185 nM (active)		
CC1(C)CCC[C@@]2(C)[C@@H]1CC[C@@]1(C)OC(=O)C[C@H]21		15.5%	
CCOc1ccc(Nc2nc(-c3c(C)nc4ccccn34)cs2)cc1	1470 nM (active)		
OC[C@H]1O[C@@H](n2cnc3c2NC=NC[C@@H]3O)C[C@H]1O		29.9%	
CN[C@@H](C)C(=O)N[C@H]1CN(C(=O)CC(C)C)CC[C@H]2CC[C@@H](C(=O)NC(c3ccccc3)c3ccccc3)N2C1=O			inactive

SMILES	Potency	activity change, negative = cytotoxicity	outcome
CCc1ccc(OCc2ccccc2C(=O)Nc2ccc3nc(C)cc(N)c3c2)cc1	7370 nM (active)		
CC1(C)CCC2=C(O1)c1ccccc1C(=O)C2=O	9270 nM (active)		
CC(C)(C(=O)NCC(F)(F)C(F)(F)F)C(=O)N[C@@H]1C(=O)Nc2ccccc2-c2ccccc21		21%	
COc1cc2ncnc(Nc3ccc(F)c(Cl)c3)c2cc1OCCCN1CCOCC1	33900 nM (active)		
CC(C)n1nc(-c2ccc3oc(N)nc3c2)c2c(N)ncnc21	131 nM (active)		
CC(=O)Nc1ccc([C@H](C)C(=O)Nc2ncc(C(C)C)s2)cc1	3690 nM (active)		
O=c1cc(-c2ccc(O)cc2)oc2cc(O)cc(O)c12		-2.24%	
COc1ccc2c(Oc3ccc(NC(=O)c4c(C)n(CC(C)(C)O)n(-c5ccccc5)c4=O)cc3F)ccnc2c1		24.4%	
Cc1[nH]c(C=C2C(=O)Nc3ccc(S(=O)(=O)Cc4c(Cl)cccc4Cl)cc32)c(C)c1C(=O)N1CCC[C@H]1CN1CCCC1	9270 nM (active)		
CO[C@H]1C(=O)[C@]2(C)[C@@H](OC)C[C@H]3OC[C@@]3(OC(C)=O)[C@H]2[C@H](OC(=O)c2ccccc2)[C@]2(O)C[C@H](OC(=O)[C@H](O)[C@@H](NC(=O)OC(C)(C)C)c3ccccc3)C(C)=C1C2(C)C		-29.9%	
CC(=O)Oc1cc2c(s1)CCN(C(C(=O)C1CC1)c1ccccc1F)C2 (stereo unspecified)		18.3%	
O=C1c2ccccc2-[n+]2ccc3c([nH]c4ccccc43)c21	827 nM (active)		
CC1(C)S[C@H]2[C@H](NC(=O)[C@@H](N)c3ccc(O)cc3)C(=O)N2[C@@H]1C(=O)O		2.67%	
O=C1NC(=O)C(=Cc2ccc3c(c2)OC(F)(F)O3)S1		3.89%	
O=C(Nc1cccc(Br)c1)c1cccc(S(=O)(=O)N2CCCCCC2)c1		-17.4%	
NC1=N[C@@]2(c3cc(NC(=O)c4ccc(F)cn4)ccc3F)COC[C@@H]2CS1			inactive
CC(=NNC(=S)N1CCC1)c1ccccn1		13%	
CC[C@]1(O)C[C@@H]2CN(CCc3c([nH]c4ccccc34)[C@@](C(=O)OC)(c3cc4c(cc3OC)N(C=O)[C@@H]3C45CCN4CC=C[C@](CC)([C@H]45)[C@@H](OC(C)=O)[C@]3(O)C(=O)OC)C2)C1 (stereo partly specified)			inactive
